Records with an inconclusive call do not appear. Active and inactive are the calls of the source. The call rests on the fitted dose curve; in most records, active means well fitted cell-killing curve with a large enough effect; inconclusive means small, poorly fitted or top-dose-only effect, or effect the other way; inactive means flat fitted curve, though single readings scatter.
Experiments:
Experiment in all cases: Primary qHTS to identify gynecologic anti-cancer compounds using libraries of approved drugs and bioactive compounds (AID 1345084); further: nearly all actives have a fitted effect of over 55% in size
Details in all cases: Gynecologic cancer cell panel viability, ATPlite luminescence, 48 h; series mostly up to 57.5 µM
PA-1 = system: PA-1
How it was run: (§1)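 Five-concentration response, 48 h; readout is ATP-driven luciferase luminescence.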

SKOV3 = system: SKOV3
How it was run: as §1

Tov-21-G = system: Tov-21-G
How it was run: as §1

Tov112D = system: Tov112D
How it was run: as §1
On the % scale 0 is the no-effect control and ±100 the full control effect; potency means the concentration at half of the fitted maximal effect.

COC(=O)c1cc(OC)c(O[C@@H]2O[C@@H](C)[C@H](O)[C@@H](O)[C@H]2O)c(OC)c1
inactive: Potency (PA-1) | Potency (SKOV3) | Potency (Tov-21-G) | Potency (Tov112D)

O=C(O)c1cc(-c2c(-c3ccccc3)nn3ccccc23)n[nH]c1=O
inactive: Potency (PA-1) | Potency (SKOV3) | Potency (Tov-21-G) | Potency (Tov112D)

CC1CCC2(OC1)OC1CC3C4CCC5C[C@@H](O[C@@H]6O[C@H](CO[C@@H]7OC[C@@H](O)[C@H](O)[C@H]7O)[C@H](O)[C@H](O)[C@H]6O)CC[C@]5(C)C4CC[C@]3(C)C1C2C (some centres not stated)
inactive: Potency (PA-1) | Potency (SKOV3) | Potency (Tov-21-G) | Potency (Tov112D)

C/C1=C\C[C@]2(C)C(=O)C(O)=C([C@H](C)CO)[C@H]2C/C=C(\C)[C@@H](O)CC/C(C)=C/CC1
inactive: Potency (PA-1) | Potency (SKOV3) | Potency (Tov-21-G) | Potency (Tov112D)

CCCn1c(=O)c2[nH]c(-c3ccc(OCC(=O)O)cc3)nc2n(CCC)c1=O
inactive: Potency (PA-1) | Potency (SKOV3) | Potency (Tov-21-G) | Potency (Tov112D)

C[C@@H]1CCC/C=C/[C@H]2CC(=O)C[C@@H]2[C@@H](O)/C=C/C(=O)O1
inactive: Potency (PA-1) | Potency (SKOV3) | Potency (Tov-21-G) | Potency (Tov112D)

CCCCCCOc1cc2c(cc1N(C)c1ncc(C(=O)O)cn1)C(C)(C)CCC2(C)C
inactive: Potency (PA-1) | Potency (SKOV3) | Potency (Tov-21-G) | Potency (Tov112D)

Cc1cc(C)nc(NS(=O)(=O)c2ccc(NC(=S)NC(=O)COc3ccc(Br)cc3Cl)cc2)n1
inactive: Potency (PA-1) | Potency (SKOV3) | Potency (Tov-21-G) | Potency (Tov112D)

COc1c2c(cc3c1-c1c(cc4c(c1OC)OCO4)CC(C)C(C)C3)OCO2 (configuration not stated)
inactive: Potency (PA-1) | Potency (SKOV3) | Potency (Tov-21-G) | Potency (Tov112D)

COc1c2c(c(C)c3c1C(=O)OC3)OC1(C)CC(O)C34OC(OC)(CC(OC(C)=O)C3(C)C1C2)OC4(C)C (configuration not stated)
inactive: Potency (PA-1) | Potency (SKOV3) | Potency (Tov-21-G) | Potency (Tov112D)

CC1CC(O)C2(OC1=O)OC1C(O)C3C4CCC5CC(OC6OC(CO)C(O)C(O)C6OC6OC(C)C(O)C(O)C6O)CCC5(C)C4CCC3(C)C1C2C (configuration not stated)
inactive: Potency (PA-1) | Potency (SKOV3) | Potency (Tov-21-G) | Potency (Tov112D)

C=C(C(=O)O)C1CCC2(C)CCC(O)C(C)(O)C2C1 (configuration not stated)
inactive: Potency (PA-1) | Potency (SKOV3) | Potency (Tov-21-G) | Potency (Tov112D)

COc1c2c(c(CO)c3c1C(=O)OC3)OC1(C)CCC3(O)C(C)(C)OC(=O)CCC3(C)C1C2 (configuration not stated)
inactive: Potency (PA-1) | Potency (SKOV3) | Potency (Tov-21-G) | Potency (Tov112D)

C/C(=C\CC[C@@H](C)[C@H]1CC(O)[C@@]2(C)C3CC[C@H]4C(C)(C)[C@@H](OC5OCC(O)C(O)C5OC5OC(CO)C(O)C(O)C5O)CC[C@@]45C[C@@]35CC(O)[C@]12C)C(=O)O (some centres not stated)
inactive: Potency (PA-1) | Potency (SKOV3) | Potency (Tov-21-G) | Potency (Tov112D)

CC1(C)CC[C@]2(C(=O)O[C@@H]3O[C@H](CO[C@@H]4O[C@H](CO)[C@@H](O)[C@H](O)[C@H]4O[C@@H]4O[C@H](CO)[C@@H](O)[C@H](O)[C@H]4O)[C@@H](O)[C@H](O[C@@H]4O[C@H](CO)[C@@H](O)[C@H](O)[C@H]4O)[C@H]3O)CC[C@]3(C)C(=CCC4[C@@]5(C)CC[C@@H](O)[C@@](C)(C(=O)O[C@@H]6O[C@H](CO)[C@@H](O)[C@H](O)[C@H]6O)C5CC[C@]43C)[C@@H]2C1 (some centres not stated)
inactive: activity change, negative = cytotoxicity (PA-1) 5.56% [at 6.55 µM] | activity change, negative = cytotoxicity (SKOV3) -6.61% [at 6.55 µM] | activity change, negative = cytotoxicity (Tov-21-G) -1.95% [at 6.55 µM] | activity change, negative = cytotoxicity (Tov112D) -1.22% [at 6.55 µM]

COc1cc(C(=O)O)ccc1OC1OC(CO)C(O)C(O)C1O (configuration not stated)
inactive: Potency (PA-1) | Potency (SKOV3) | Potency (Tov-21-G) | Potency (Tov112D)

C[C@H](O)[C@H](O)/C=C/c1cccc(O)c1CO
inactive: Potency (PA-1) | Potency (SKOV3) | Potency (Tov-21-G) | Potency (Tov112D)

C/C=C/c1ccc2c(c1)[C@@H](C)[C@H](c1ccc(O)cc1)O2
inactive: Potency (PA-1) | Potency (SKOV3) | Potency (Tov-21-G) | Potency (Tov112D)

C=C1C(O)C(O)C2(CC3C(C)=CCC4C(C)(CO)CCCC34C)OC2C1O (configuration not stated)
inactive: Potency (PA-1) | Potency (SKOV3) | Potency (Tov-21-G) | Potency (Tov112D)

C=C1CCC2C(C)(C(=O)O)CCCC2(C)C1CC/C(=C\CO)CO (configuration not stated)
inactive: Potency (PA-1) | Potency (SKOV3) | Potency (Tov-21-G) | Potency (Tov112D)

O=C(O[C@H]1[C@@H]2C[C@@H]3OC[C@](O)([C@@H]1Cl)[C@H]2C(O[C@@H]1O[C@H](CO)[C@@H](O)[C@H](O)[C@H]1O)O3)c1ccc(O)c(O)c1 (some centres not stated)
inactive: Potency (PA-1) | Potency (SKOV3) | Potency (Tov-21-G) | Potency (Tov112D)

Nc1ncnc2c1nc(N)n2[C@@H]1O[C@H](CO)[C@@H](O)[C@H]1O
active: Potency (PA-1) 4.47 µM | Potency (SKOV3) 3.16 µM | Potency (Tov-21-G) 3.16 µM | Potency (Tov112D) 3.55 µM

CC1(O)CC(O)C2(O)C=COC(O[C@@H]3O[C@H](CO)[C@@H](O)[C@H](O)[C@H]3O)C12 (some centres not stated)
inactive: Potency (PA-1) | Potency (SKOV3) | Potency (Tov-21-G) | Potency (Tov112D)

Reference: PubChem BioAssay (NCATS)
